In the library only some 7.4% were active in any assay of this set; here they are far more common.
NPC1 promoter act = NPC1 promoter activation; hit rate 2.4% among 320,000; Huh7 NPC1 promoter luciferase reporter, 24 h; Potency, µM (series often up to 9.22 µM), without a hit: at the highest dose activation, actives largely listed as activators; further: % of control where 0% means no effect; nearly all actives have a fitted effect of over 60% in size
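Luminescence from an NPC1 promoter-driven luciferase reporter in stably transfected Huh7 cells was measured after 24 h compound treatment at 37 °C, followed by 10 min ambient incubation with luciferase detection reagent.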
Rab9 promoter act = activates the Rab9 promoter; hit rate 2.8% among 320,000; Huh7 Rab9 promoter-luciferase reporter, luminescence, 24 h; Potency, µM (titrated, usually from 9.22 µM), without a hit: at the highest dose activation, negative = inhibition, usual class: activators; AID 485297; further: % of control where 0% means no effect; nearly all actives have a fitted effect of over 60% in size
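Luminescence read-out: Huh7 cells stably expressing Rab9-luciferase, treated 24 h with compound at 37 °C, then lysed with luciferase reagent for 10 min at ambient before reading.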
FLuc counter = firefly luciferase modulation, counter-screen for miR-21 project; Potency, µM (highest dose often 57.5 µM), for inactives: at the top dose activity change, negative = inhibition, actives largely listed as inhibitors; purified FLuc, Km substrates, luminescence inhibition; hit rate 6.9% among 360,000; AID 588342;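 further: plate controls were vehicle for no effect and reference inhibitor for full effect; nearly all actives have a fitted effect of over 55% in size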
Target sequence (P08659 whole entry, looked up): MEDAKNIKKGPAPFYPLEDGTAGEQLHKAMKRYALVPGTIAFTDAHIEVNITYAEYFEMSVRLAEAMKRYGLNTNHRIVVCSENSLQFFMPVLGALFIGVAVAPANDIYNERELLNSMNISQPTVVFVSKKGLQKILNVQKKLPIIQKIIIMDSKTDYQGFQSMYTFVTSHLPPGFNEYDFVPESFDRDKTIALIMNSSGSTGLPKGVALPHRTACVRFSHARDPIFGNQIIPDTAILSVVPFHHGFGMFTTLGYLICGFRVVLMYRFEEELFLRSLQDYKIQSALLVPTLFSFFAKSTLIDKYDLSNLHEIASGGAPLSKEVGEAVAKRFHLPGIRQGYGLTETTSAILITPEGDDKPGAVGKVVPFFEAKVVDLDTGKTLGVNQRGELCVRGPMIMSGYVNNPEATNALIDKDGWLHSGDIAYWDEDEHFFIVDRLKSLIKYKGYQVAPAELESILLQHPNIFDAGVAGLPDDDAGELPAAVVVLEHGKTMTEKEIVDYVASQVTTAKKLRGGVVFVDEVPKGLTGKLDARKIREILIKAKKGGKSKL
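Purified P. pyralis luciferase (10nM final) with 10uM D-luciferin and 10uM ATP (Km levels) in 50mM Tris acetate pH 7.5, 10mM Mg acetate, 0.01% Tween-20, 0.05% BSA; qHTS 6-point titration, ~60 µM downward; luminescence read.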
SMN2 splice enh = increases expression of the SMN2 splice variant; HEK293 SMN2-luciferase splicing reporter, luminescence, 30-36 h; Potency, µM (doses to about 46.1 µM), for inactives: at the top dose activity change, positive = activation, most hits filed as activators; hit rate 2.8% among 210,000; further: % of control where 0% means no effect; nearly all actives have a fitted effect of over 55% in size
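qHTS luciferase splicing reporter: luminescence rises when SMN2 exon 7 is included in transfected HEK293 cells. Compound exposure lasted 30-36 h at 37C, with 4.5 mM final sodium butyrate as control, followed by a ONE-Glo read.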
ELG1 genotox = inducers of genotoxicity in HEK293T ELG1-luciferase cells; HEK293T ELG1-luciferase reporter, luminescence, 16 h; Potency, µM (highest dose often 46 µM), for inactives: top-dose activity change, positive = activation, hits mostly activators; hit rate 1.3% among 330,000; AID 504466; further: % of control where 0% means no effect; nearly all actives have a fitted effect of over 60% in size
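After overnight (16 hr) compound treatment at 37 °C, ELG1-luciferase HEK293T cells were lysed with ONE-Glo; luminescence quantified 30 min later at room temperature.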
p53 reactivator = mutant p53 re-activation in reporter cells. H1299 p53-A138V BP100-luciferase reporter, luminescence, 24 h. Potency, µM (series often up to 92.2 µM), without a hit: at the top dose activity change, positive = activation, hits mostly activators. hit rate 0.063% among 320,000. AID 504706; further: % of control where 0% means no effect; nearly all actives have a fitted effect of over 45% in size
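H1299 (p53-null), stable ts p53-A138V + BP100-Luc; 1000 cells/well, Opti-MEM/10% FBS; cpd 4 pt, 1:5; 24 h, 37 deg C, 5% CO2; detection reagent 10 min RT; luminescence.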
* marks the source's active call; other numbers are inactive results; ? = inconclusive; nt = no result given; [ ] = dose if it differs, or a comment. The call rests on the fitted dose curve; in most records, active means well fitted curve in the direction sought with a large enough effect; inconclusive means small, poorly fitted or top-dose-only effect, or another doubt; inactive means no such curve, though single readings can be large; an effect the other way counts as inactive or inconclusive. Potency means the concentration at half of the fitted maximal effect.

SMILES	NPC1 promoter act	Rab9 promoter act	FLuc counter	SMN2 splice enh	ELG1 genotox	p53 reactivator
COc1cc(Cl)cc(/C=C/c2ccc3cccc(O)c3n2)c1OC	?	?	?	nt	13%	9%
C/C(=N/NC(=O)c1cc(-c2ccc(Br)s2)[nH]n1)c1ccco1	1%	-8%	24µM*	-10%	4%	-5%
O=C(Nc1ccccc1F)c1ccc(CSc2ncccn2)cc1	3.5µM*	3.5µM*	?	?	?	11%
Cc1ccc(OC(C)C(=O)Nc2ccc(S(=O)(=O)N3CCOCC3)cc2)cc1 (centres undefined)	-1%	0%	3%	nt	-3%	-8%
Oc1ccc(/C=N/Nc2ccccc2)cc1	-1%	11%	-16%	-6%	9%	0%
Fc1ccc(CSc2nncn3c2cc2occc23)c(Cl)c1	nt	nt	-12%	nt	nt	nt
CC(=O)N1CCC2(CC1)CCN(c1ccc(-c3ccccc3)cc1)CC2	nt	nt	nt	-23%	nt	nt
C=CCn1c(=O)c2ccccc2n2c(SCc3nc4ccccc4s3)nnc12	5%	?	12µM*	-26%	?	?
O=C(CCCCCNc1nc(=S)[nH]c2ccccc12)NCc1ccccc1Cl	1%	1%	3%	-11%	8%	0%
CC1(C)CC(=O)C2=C(C1)Nc1ccccc1NC2	0%	-1%	-2%	5%	0%	10%
COc1ccc(CNc2ncnc3c2[nH]c2cc(OC)c(OC)cc23)cc1	-3%	-4%	24µM*	nt	10%	-2%
COc1ccc(C)cc1Nc1nc(N)c2ccccc2n1	4%	0%	?	nt	-3%	18%
O=C(Nc1ccc2c(c1)OCO2)c1c(Cl)nc2sccn12	?	3.2µM*	?	?	?	20%
Cc1ccc(/C=C/C(=O)Nc2ccccc2C(N)=O)o1	nt	nt	9.5µM*	11µM*	nt	nt
CCCOCC(C)O (centres undefined)	nt	nt	nt	-2%	nt	nt
CCOc1ccc(C(=O)/C=C/c2ccc(SC)cc2)cc1	1%	-1%	5.4µM*	-6%	0%	2%
N/C(=N\OC(=O)/C=C/c1ccccc1)c1ccccn1	?	2.5µM*	0.67µM*	13µM*	4.1µM*	12%
CC(=O)/C=C(\C)Nc1ccc(-c2cnc(-c3ccccc3)o2)cc1	1µM*	0.45µM*	1.9µM*	4µM*	2µM*	?
COc1ccccc1OCC(=O)N(Cc1cccs1)C1CCS(=O)(=O)C1 (centres undefined)	nt	nt	0%	-2%	nt	nt
Oc1cccc(-c2nc3ncccn3c2Nc2cccc(C(F)(F)F)c2)c1	nt	nt	-2%	-10%	nt	nt
O=C(Cc1cccs1)N/N=C/C(Br)=C/c1ccccc1	3.2µM*	4µM*	?	?	?	14%
CC1CCN(C(=O)CCCOc2cc(=O)n(C)c3ccccc23)CC1	-3%	-5%	-2%	?	18µM*	10%
N#C/C(=C\c1ccc(Sc2ccccc2)o1)c1nc2ccccc2[nH]1	2.8µM*	2.2µM*	2.7µM*	11µM*	?	?
Cn1c(SCc2cccc(F)c2)nc2c([nH]c3ccccc32)c1=O	nt	nt	-3%	nt	nt	nt
Clc1ccc(-c2nnn(Cc3nc4ccccc4s3)n2)cc1	8%	16%	19µM*	14%	?	?
SMILES	NPC1 promoter act	Rab9 promoter act	FLuc counter	SMN2 splice enh	ELG1 genotox	p53 reactivator
COc1ccc(-c2csc(-n3ncc(-c4cccs4)c3N)n2)cc1	-6%	6%	4.3µM*	-6%	1%	17%
C/C(=N\Nc1nncc2ccccc12)c1cccc(OC(F)F)c1	1µM*	1.1µM*	1.1µM*	nt	2.9µM*	?
CCOC(=O)C1=C(COC(=O)[C@@H](NC(=O)c2cccc(C)c2)C(C)C)NC(=O)NC1C (some centres undefined)	nt	nt	nt	nt	1%	1%
CC(OC(=O)CCC(=O)c1ccc(Cl)s1)C(=O)NC1(C#N)CCCCC1 (centres undefined)	0%	1%	?	nt	3%	12%
Cc1ccc(CS(=O)(=O)c2cn(CC(=O)N(C)c3ccccc3)c3ccccc23)cc1	nt	nt	-10%	nt	nt	nt
CC1CCCN(c2ncnc3c2cnn3-c2ccccc2)C1 (centres undefined)	0.35µM*	0.14µM*	0.19µM*	nt	?	-3%
O=C(Nc1ccccc1Cl)NC1CCCCCCC1	?	?	13µM*	nt	?	?
CCOC(=O)C(C)On1c(-c2ccc(Cl)cc2)nc2ccc([N+](=O)[O-])cc21 (centres undefined)	29%	18%	15µM*	-4%	12%	?
CCOC(=O)N1CCN(S(=O)(=O)c2ccc(C(=O)Nc3nnc(CC)o3)cc2)CC1	-4%	-4%	16%	3.5µM*	-2%	2%
Cc1nc2cc(NC(=O)c3cccc(S(C)(=O)=O)c3)ccc2o1	10%	12%	-16%	nt	0%	16%
c1cncc(CNc2nc(-c3cccnc3)nc3ccccc23)c1	0%	0%	4%	nt	-10%	-6%
N#C/C(=C\c1ccc(-c2ccc(F)cc2F)o1)c1nc2ccccc2[nH]1	nt	nt	-11%	3%	nt	nt
CCOc1ccc(C(=S)NC2CCCCC2)cc1	3.2µM*	?	12µM*	3%	14%	?
CCc1ccc(/C=N\NC(=O)c2ccc(Br)o2)s1	3.5µM*	2.8µM*	11µM*	11µM*	?	?
COC(c1ccccc1)c1nnc(CCC(=O)N(C)CCCC2CCCC2)o1 (centres undefined)	2%	6%	?	nt	4%	6%
O=C(O)Cn1cnc2c(oc3ccccc32)c1=O	-1%	-4%	-4%	nt	-1%	1%
COc1ccc(C(=O)NNC(=S)NC(=O)c2cccnc2)cc1	-1%	-19%	1%	nt	-2%	9%
O=[N+]([O-])c1cccc(N/N=C/c2cccc3ccccc23)c1	5%	12%	19µM*	?	12%	?
CN(/N=C\c1ccccc1O)c1ccc2ccccc2n1	nt	nt	nt	-7%[9.22 µM]	nt	nt
CCOc1ccc2nc(N/C(N)=N/C(=S)Nc3ccc(C)c(C)c3)nc(C)c2c1	-13%	-23%	-11%	-23%	-2%	14%
COc1ccc(CCNC(=O)C2CCCN2C(=O)Nc2ccc(F)cc2)cc1OC (centres undefined)	1%	-9%	3%	nt	-4%	nt
CCC(=O)Nc1nc(C)c(-c2csc(Nc3ccccn3)n2)s1	?	?	17µM*	15%	2%	7%
CN(C)/C=N/C(=S)Nc1ccc(Cl)cc1Cl	?	?	19µM*	?	21µM*	1%
O=C(NC1CCCCCC1)c1cc2ccccc2oc1=O	3.2µM*	2%	2.7µM*	nt	13%	?
